Here are results for three compounds from PubChem BioAssay (EPA / NIEHS).

Molecules are shown by their SMILES. The source holds several records for some structures; these can differ, active in one and inactive in another. The source made the active and inactive calls. Rule for the calls: active = hit-call score of the fitted dose curve at least 0.9, where 1 is the maximum; inactive = score below 0.9.

The nature of assay [1]: ATG_GLI_CIS: Attagene CIS-FACTORIAL HepG2 Assay for human Zinc Finger Protein GLI1 (AID 2282945). Conditions: HepG2, Attagene cis-factorial reporter mRNA, GLI element; actives raise or lower the signal. The procedure, abridged:
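HepG2 cells transiently transfected with cis-promoter multiplexed reporter units report endogenous transcription factor activity. After 24 h chemical exposure, reporter mRNA was quantified by RT-PCR, 6-FAM labelling, HpaI digestion and capillary electrophoresis, with bidirectional fitting against DMSO.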

The nature of assay [2]: ATG_GRE_CIS: Attagene CIS-FACTORIAL HepG2 Assay for human Glucocorticoid Response Elements (GRE) (AID 2282947). Conditions: HepG2 GRE cis-reporter, Attagene multiplex mRNA; actives raise or lower the signal. Summed up:
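HepG2 cells transiently transfected with multiple cis-promoter reporter units measure endogenous TF activity; 24 h compound exposure. Reporter mRNA quantified by RT-PCR, FAM labelling, HpaI digestion and capillary electrophoresis; bidirectional fit vs DMSO baseline.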

Assay [3] in a line: ATG_ISRE_CIS: Attagene CIS-FACTORIAL HepG2 Assay for human Interferon Regulatory Factor 1 (IRF1) binding to an Interferon-Stimulated Response Element (ISRE) (AID 2282948). Conditions: HepG2 ISRE cis-reporter (Attagene), mRNA transcription readout; actives raise or lower the signal. The procedure, abridged: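 Transfected HepG2 (multiple reporter transcription units, cis elements) dosed 24 h. RNA → oligo(dT) RT → PCR → 6-FAM primer extension → HpaI → CE. DMSO = negative control/baseline.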

Assay [4] is described as follows: ATG_M_32_CIS: Attagene CIS-FACTORIAL HepG2 Assay for M32 Transcription Factor (Internal Marker) (AID 2282949).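 Note: background control marker of the multiplexed CIS panel rather than a real target.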 The following applies: HepG2 Attagene cis-factorial M32 reporter, mRNA; actives raise or lower the signal. Summed up:
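Internal background marker read-out: RT-PCR/capillary electrophoresis fluorescence of reporter transcripts from transiently transfected HepG2 cells after 24 h chemical exposure. Activity fitted bidirectionally relative to DMSO negative control.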

Assay [5] can be described thus: ATG_M_06_CIS: Attagene CIS-FACTORIAL HepG2 Assay for M06 Transcription Factor (Internal Marker) (AID 2282950). Conditions: HepG2 Attagene CIS-FACTORIAL M06 internal marker reporter; actives raise or lower the signal. Summed up:
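Terse: HepG2, transient MRTU transfection (FuGene 6), 24 h dosing; total RNA, oligo(dT) RT, PCR, FAM label, HpaI cut, capillary electrophoresis; bidirectional fit vs DMSO baseline; background-control endpoint.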

The target in assay [6] is Hypoxia-inducible factor 1-alpha (Homo sapiens) (UniProt Q16665). The assay is described as follows: ATG_HIF1a_CIS: Attagene CIS-FACTORIAL HepG2 Assay for human Hypoxia Inducible Factor 1 (HIF1A) (AID 2282951). Conditions: HepG2 Attagene cis-factorial HIF1a reporter transcription; actives raise or lower the signal. Summed up: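 Endogenous-TF cis reporter readout, human HepG2 cells, 24 h incubation; mRNA detected via RT-PCR and capillary electrophoresis fluorescence; DMSO-normalised bidirectional fitting.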

Assay [7] concerns the target Hepatocyte nuclear factor 6 (Homo sapiens) (UniProt Q9UBC0). As to the kind of experiment: ATG_HNF6_CIS: Attagene CIS-FACTORIAL HepG2 Assay for human Hepatocyte Nuclear Factor 6 (HNF6) (AID 2282952). The following applies: HepG2 Attagene cis-factorial HNF6 reporter transcription; actives raise or lower the signal. Summed up:
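HepG2 cells transiently transfected with cis-element-driven multiplexed reporter units measuring endogenous transcription factor activity. After 24 h exposure, reporter mRNA quantified by RT-PCR, FAM-labelled fragments and capillary electrophoresis; bidirectional fitting versus DMSO.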

For assay [8], the target named is Heat shock factor protein 1 (Homo sapiens) (UniProt Q00613). The assay is described as follows: ATG_HSE_CIS: Attagene CIS-FACTORIAL HepG2 Assay for human Heat Shock Transcription Factor 1 (HSE) (AID 2282953). The following applies: HepG2 HSE cis-reporter, Attagene RNA transcription; actives raise or lower the signal. Summed up:
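Read-out: fluorescence of reporter-specific RT-PCR fragments separated by capillary electrophoresis. HepG2 carrying transfected cis-element reporter units; 24 h dosing; activity fitted in both directions relative to DMSO baseline.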

The nature of assay [9]: ATG_MRE_CIS: Attagene CIS-FACTORIAL HepG2 Assay for human Metal Responsive Element (MRE) (AID 2282954). Conditions: HepG2 MRE cis-reporter transcription, Attagene multiplex; actives raise or lower the signal. Summed up:
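HepG2 cells transiently transfected with multiple cis-element reporter units measure endogenous MTF1-driven transcription. After 24 h compound exposure, reporter mRNA is quantified by RT-PCR with 6-FAM labelling, HpaI digestion and capillary electrophoresis; bidirectional fits versus DMSO.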

Assay [10] can be described thus: ATG_PBREM_CIS: Attagene CIS-FACTORIAL HepG2 Assay for human Phenobarbital-responsive Enhancer Module (PBREM) (AID 2282955). Conditions: HepG2 PBREM cis-reporter, Attagene multiplexed transcription; actives raise or lower the signal. The procedure, abridged:
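Readout: reporter mRNA, fluorescent RT-PCR fragments separated by capillary electrophoresis. System: HepG2 transiently transfected with cis-regulated reporter units. Exposure: 24 h. Analysis: bidirectional, DMSO baseline.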

Assay [11] deals with Paired box protein Pax-6 (Homo sapiens) (UniProt P26367). As to the kind of experiment: ATG_Pax6_CIS: Attagene CIS-FACTORIAL HepG2 Assay for human Paired Box 6 (PAX6) (AID 2282956). Conditions: HepG2 CIS-FACTORIAL PAX6 reporter transcription, RNA readout; actives raise or lower the signal. Summed up: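 Transient MRTU transfection of HepG2 → compound exposure 24 h → TriZol RNA, oligo(dT) RT → PCR, 6-FAM primer extension, HpaI cut → capillary electrophoresis; activity fitted both directions against DMSO.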

Assay [12] can be described thus: ATG_PXRE_CIS: Attagene CIS-FACTORIAL HepG2 Assay for human Pregnane X Receptor Element (PXRE) (AID 2282957). The following applies: HepG2 Attagene CIS-FACTORIAL PXRE reporter, mRNA; actives raise or lower the signal. Summed up:
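HepG2 cells transiently transfected with cis-element-driven multiplexed reporter units; after 24 h chemical exposure, reporter mRNA measured by RT-PCR, 6-FAM labelling, HpaI digestion and capillary electrophoresis. Bidirectional fitting relative to DMSO.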

A short description of assay [13]: ATG_PPRE_CIS: Attagene CIS-FACTORIAL HepG2 Assay for human Peroxisome Proliferator-activated Response Element (PPRE) (AID 2282958). Conditions: HepG2 PPRE cis-element reporter, Attagene transcription factor profiling; actives raise or lower the signal. Summed up:
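After human HepG2 hepatoma cells were transiently transfected with cis-promoter reporter constructs, they were exposed to test chemicals for 24 hours. Reporter RNA was then reverse-transcribed, PCR-amplified, FAM-labeled, HpaI-digested and quantified by capillary electrophoresis.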

Assay [14] can be described thus: ATG_RORE_CIS: Attagene CIS-FACTORIAL HepG2 Assay for human RAR-related Orphan Receptor Element (RORE) (AID 2282959). Conditions: HepG2 Attagene cis-factorial RORE reporter, mRNA; actives raise or lower the signal. Summed up:
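Measured here: transcript induction of a cis-regulated reporter in HepG2 cells transiently transfected via FuGene 6. After 24 h, RNA was processed by RT-PCR and fluorescent capillary electrophoresis; DMSO defined baseline activity.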

Assay [15] can be described thus: ATG_Sox_CIS: Attagene CIS-FACTORIAL HepG2 Assay for human SRY-box transcription factor (SOX) (AID 2282960). Conditions: HepG2 Attagene cis-factorial SOX reporter, mRNA; actives raise or lower the signal. Summed up:
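Using transiently transfected HepG2 cells, reporter transcription driven by cis elements was assessed 24 h after dosing. Signal was fluorescence of capillary-separated RT-PCR products, with DMSO defining baseline activity.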

Assay [16] addresses Transcription factor Sp1 (Homo sapiens) (UniProt P08047). The assay is described as follows: ATG_Sp1_CIS: Attagene CIS-FACTORIAL HepG2 Assay for human Specificity Protein 1 (Sp1) (AID 2282961). The following applies: HepG2 Sp1 cis-reporter transcription, actives raise or lower the signal. The procedure, abridged: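 After transient transfection of HepG2 cells with cis-promoter reporter units and 24 h chemical treatment, reporter transcripts were quantified by RT-PCR and capillary electrophoresis fluorescence. Gain- and loss-of-signal fitted against DMSO.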

Assay [17] in a line: ATG_SREBP_CIS: Attagene CIS-FACTORIAL HepG2 Assay for human Sterol Regulatory Element Binding (SREBP) (AID 2282962). The following applies: HepG2 Attagene cis-factorial SREBP reporter, mRNA; actives raise or lower the signal. The procedure, abridged: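 Transfected HepG2 (cis-regulated reporter library, endogenous TFs) → compound 24 h → total RNA → oligo(dT) RT → reporter-specific PCR → FAM primer extension, HpaI cut → CE fluorescence. Fit bidirectional vs DMSO.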

For assay [18], the target named is Signal transducer and activator of transcription 3 (Homo sapiens) (UniProt P40763). The assay is described as follows: ATG_STAT3_CIS: Attagene CIS-FACTORIAL HepG2 Assay for human Signal Transducer and Activator of Transcription 3 (STAT3) (AID 2282963). Conditions: HepG2, Attagene cis-factorial STAT3 reporter transcription; actives raise or lower the signal. The procedure, abridged:
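HepG2 cells transiently transfected with cis-element-driven multiple reporter transcription units; after 24 h chemical exposure, reporter mRNA measured by RT-PCR, 6-FAM primer-extension labelling, HpaI digestion and capillary electrophoresis. Bidirectional fitting versus DMSO baseline.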

Assay [19] is described as follows: ATG_TA_CIS: Attagene CIS-FACTORIAL HepG2 Assay for human TA Basal Promoter (AID 2282964). Conditions: HepG2 Attagene CIS-factorial TA basal promoter reporter; actives raise or lower the signal. Summed up: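 Transfected HepG2, 24 h compound exposure; RNA → RT-PCR → FAM primer extension → HpaI cut → CE fluorescence. Gain/loss-of-signal fitted against DMSO negative control. Background-control readout.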

A short description of assay [20]: ATG_TCF_b_cat_CIS: Attagene CIS-FACTORIAL HepG2 Assay for human T-Cell-Factor with beta-catenin (TCF/b-cat) (AID 2282965). The following applies: HepG2 TCF/beta-catenin cis-reporter transcription, actives raise or lower the signal. Summed up:
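HepG2 cells transiently transfected with multiple cis-promoter-regulated reporter transcription units, so endogenous transcription factor activity is measured. Reporter mRNA read 24 hours after dosing by RT-PCR, fluorescent labelling and capillary electrophoresis; bidirectional fitting against DMSO.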

Hypoxia-inducible factor 1-alpha (Homo sapiens), sequence (Q16665 whole entry, looked up): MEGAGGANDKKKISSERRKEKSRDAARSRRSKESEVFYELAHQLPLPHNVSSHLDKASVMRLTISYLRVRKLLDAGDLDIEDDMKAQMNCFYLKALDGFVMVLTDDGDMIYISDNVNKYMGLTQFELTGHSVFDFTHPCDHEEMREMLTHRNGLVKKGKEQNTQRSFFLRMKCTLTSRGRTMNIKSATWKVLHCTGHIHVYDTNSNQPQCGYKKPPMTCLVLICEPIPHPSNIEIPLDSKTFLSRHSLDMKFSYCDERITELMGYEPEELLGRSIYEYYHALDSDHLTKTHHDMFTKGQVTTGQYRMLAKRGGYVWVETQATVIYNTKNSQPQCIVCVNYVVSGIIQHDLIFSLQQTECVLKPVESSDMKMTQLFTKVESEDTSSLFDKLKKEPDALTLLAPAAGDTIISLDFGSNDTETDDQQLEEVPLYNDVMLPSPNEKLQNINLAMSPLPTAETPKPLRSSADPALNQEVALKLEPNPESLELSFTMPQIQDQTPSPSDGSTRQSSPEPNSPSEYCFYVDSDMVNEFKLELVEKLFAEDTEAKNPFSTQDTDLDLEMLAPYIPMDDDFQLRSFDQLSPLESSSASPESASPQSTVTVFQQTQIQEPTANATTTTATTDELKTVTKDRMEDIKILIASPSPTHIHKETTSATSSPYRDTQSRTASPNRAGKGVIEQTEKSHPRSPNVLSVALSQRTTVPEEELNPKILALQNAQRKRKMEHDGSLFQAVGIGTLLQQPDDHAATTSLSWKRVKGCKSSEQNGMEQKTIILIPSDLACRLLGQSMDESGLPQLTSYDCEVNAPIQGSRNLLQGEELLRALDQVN
Paired box protein Pax-6 (Homo sapiens), sequence (P26367 whole entry, looked up): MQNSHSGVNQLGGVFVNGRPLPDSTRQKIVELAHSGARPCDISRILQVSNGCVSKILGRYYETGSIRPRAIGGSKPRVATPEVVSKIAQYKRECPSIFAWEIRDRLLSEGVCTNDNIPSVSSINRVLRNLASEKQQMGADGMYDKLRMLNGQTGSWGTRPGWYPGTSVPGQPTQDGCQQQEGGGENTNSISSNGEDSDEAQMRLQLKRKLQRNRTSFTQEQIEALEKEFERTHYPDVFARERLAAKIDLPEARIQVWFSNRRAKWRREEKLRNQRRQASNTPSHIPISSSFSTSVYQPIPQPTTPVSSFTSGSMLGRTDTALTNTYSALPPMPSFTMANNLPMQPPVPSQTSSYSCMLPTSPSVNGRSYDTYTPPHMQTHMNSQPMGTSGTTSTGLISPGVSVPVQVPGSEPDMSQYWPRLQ
Hepatocyte nuclear factor 6 (Homo sapiens), sequence (Q9UBC0 whole entry, looked up, the tested form may be a part): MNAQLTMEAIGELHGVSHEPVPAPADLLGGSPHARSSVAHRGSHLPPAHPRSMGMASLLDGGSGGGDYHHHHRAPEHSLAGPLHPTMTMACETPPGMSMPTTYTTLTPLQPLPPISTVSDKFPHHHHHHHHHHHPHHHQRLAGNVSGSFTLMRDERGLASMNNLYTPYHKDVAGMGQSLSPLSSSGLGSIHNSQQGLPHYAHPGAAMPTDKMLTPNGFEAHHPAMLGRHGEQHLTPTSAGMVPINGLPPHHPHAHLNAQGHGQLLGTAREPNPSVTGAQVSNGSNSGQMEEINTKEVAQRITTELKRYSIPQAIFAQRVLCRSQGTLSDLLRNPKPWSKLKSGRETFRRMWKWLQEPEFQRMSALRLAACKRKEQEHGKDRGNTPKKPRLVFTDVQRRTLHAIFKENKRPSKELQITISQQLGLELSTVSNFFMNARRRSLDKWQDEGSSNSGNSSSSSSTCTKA
Signal transducer and activator of transcription 3 (Homo sapiens), sequence (P40763 whole entry, looked up): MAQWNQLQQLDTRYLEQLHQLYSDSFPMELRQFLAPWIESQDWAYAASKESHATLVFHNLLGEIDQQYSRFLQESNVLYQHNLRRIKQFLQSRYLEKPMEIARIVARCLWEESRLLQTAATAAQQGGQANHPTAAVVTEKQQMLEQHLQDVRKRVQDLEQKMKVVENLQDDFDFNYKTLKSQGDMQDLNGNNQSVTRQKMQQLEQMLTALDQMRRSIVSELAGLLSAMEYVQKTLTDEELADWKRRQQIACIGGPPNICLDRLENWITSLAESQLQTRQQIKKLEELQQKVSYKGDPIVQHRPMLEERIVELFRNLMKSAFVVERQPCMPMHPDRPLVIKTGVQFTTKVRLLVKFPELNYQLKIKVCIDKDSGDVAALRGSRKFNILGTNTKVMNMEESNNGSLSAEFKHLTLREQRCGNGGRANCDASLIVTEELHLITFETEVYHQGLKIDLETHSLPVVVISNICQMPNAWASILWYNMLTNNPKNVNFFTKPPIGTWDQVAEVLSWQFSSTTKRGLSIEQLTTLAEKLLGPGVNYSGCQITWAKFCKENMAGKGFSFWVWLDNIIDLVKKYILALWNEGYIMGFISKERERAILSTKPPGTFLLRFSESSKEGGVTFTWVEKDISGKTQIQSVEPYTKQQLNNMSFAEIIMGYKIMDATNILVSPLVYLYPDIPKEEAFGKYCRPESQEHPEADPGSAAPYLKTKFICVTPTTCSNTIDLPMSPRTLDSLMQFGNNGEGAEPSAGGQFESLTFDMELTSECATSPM
Transcription factor Sp1 (Homo sapiens), sequence (P08047 whole entry, looked up): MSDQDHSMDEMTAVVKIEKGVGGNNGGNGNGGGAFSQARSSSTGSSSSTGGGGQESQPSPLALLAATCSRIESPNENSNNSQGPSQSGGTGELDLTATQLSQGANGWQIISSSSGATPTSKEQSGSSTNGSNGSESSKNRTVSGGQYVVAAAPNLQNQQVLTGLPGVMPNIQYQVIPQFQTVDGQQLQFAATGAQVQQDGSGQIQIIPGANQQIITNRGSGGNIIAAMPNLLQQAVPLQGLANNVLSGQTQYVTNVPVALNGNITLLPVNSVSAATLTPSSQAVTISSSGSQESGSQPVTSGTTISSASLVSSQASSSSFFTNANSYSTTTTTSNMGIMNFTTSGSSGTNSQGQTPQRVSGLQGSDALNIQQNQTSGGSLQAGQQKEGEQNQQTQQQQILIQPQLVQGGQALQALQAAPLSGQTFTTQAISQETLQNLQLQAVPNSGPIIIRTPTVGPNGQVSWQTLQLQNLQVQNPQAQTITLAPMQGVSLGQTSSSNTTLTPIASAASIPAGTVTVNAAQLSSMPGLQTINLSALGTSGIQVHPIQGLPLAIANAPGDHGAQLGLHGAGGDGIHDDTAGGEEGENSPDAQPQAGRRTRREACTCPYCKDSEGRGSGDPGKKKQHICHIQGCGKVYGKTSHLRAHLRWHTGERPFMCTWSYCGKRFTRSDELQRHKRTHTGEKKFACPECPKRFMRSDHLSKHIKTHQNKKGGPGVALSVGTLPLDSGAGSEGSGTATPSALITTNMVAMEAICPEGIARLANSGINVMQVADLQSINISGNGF
Heat shock factor protein 1 (Homo sapiens), sequence (Q00613 whole entry, looked up, the tested form may be a part): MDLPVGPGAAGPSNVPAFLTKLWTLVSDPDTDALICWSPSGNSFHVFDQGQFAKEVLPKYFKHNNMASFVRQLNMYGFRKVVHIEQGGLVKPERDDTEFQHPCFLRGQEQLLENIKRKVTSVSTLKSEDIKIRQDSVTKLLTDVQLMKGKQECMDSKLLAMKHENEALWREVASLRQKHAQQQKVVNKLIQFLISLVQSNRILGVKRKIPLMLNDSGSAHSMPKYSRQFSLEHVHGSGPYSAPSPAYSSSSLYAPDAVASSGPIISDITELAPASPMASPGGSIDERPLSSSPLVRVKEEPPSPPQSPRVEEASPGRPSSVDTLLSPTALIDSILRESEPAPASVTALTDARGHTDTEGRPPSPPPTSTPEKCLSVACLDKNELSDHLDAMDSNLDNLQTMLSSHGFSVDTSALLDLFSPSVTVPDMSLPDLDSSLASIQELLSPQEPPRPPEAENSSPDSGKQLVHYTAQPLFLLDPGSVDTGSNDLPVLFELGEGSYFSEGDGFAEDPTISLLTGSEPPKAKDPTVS

The AC50 is the midpoint of the concentration-response curve, whichever way the signal moves. Turning to `O=C(Nc1ccccc1)Nc1cnns1`, the concentration at half-maximal activity (AC50) in [1] is 50 µM (active); in [8] it was 93.4 µM (active); in [9], 50 µM (active); in assay [11] it was 85 µM (active); in [12], 66.5 µM (active); in assay [15] it was 50 µM (active). Besides, the AC50 in [16] was 21.1 µM (active); in assay [17], 50 µM (active). In addition, the compound was called inactive in assay [2], in [3], in assay [4], in assay [5], in assay [6] and in assay [7]. In addition, the result in assay [10], in assay [13], in assay [14], in [18], in [19] and in assay [20] was inactive.

For the compound `N#CN`, the compound was called inactive in assay [1], in assay [2], in assay [3], in [4], in assay [5] and in assay [6]. For the same compound, the result in assay [7], in assay [8], in assay [9], in assay [10], in [11] and in assay [12] was inactive. Besides, the compound was classed as inactive in assay [13], in [14], in [15], in [16], in assay [17] and in assay [18]. Moreover, the compound was called inactive in [19] and in [20].

Take `COC(=O)c1ccccc1CS(=O)(=O)NC(=O)Nc1nc(OC)cc(OC)n1`: the compound was classed as inactive in [1], in [2], in [3], in assay [4], in assay [5] and in assay [6]. The result in [7], in assay [8], in [9], in assay [10], in [11] and in assay [12] was inactive. The result in assay [13], in [14], in assay [15], in assay [16], in [17] and in assay [18] was inactive. Besides, the result in assay [19] and in assay [20] was inactive. Besides, the AC50 in [12] was 33.9 µM (active).
